# Laboratory results as given in the supplement of paper PMC4466140.
# B1: unnamed (peptide)
# chain: VNIPSPSSSPPPIPK
# B2: unnamed (peptide)
# chain: RTIRKLPLMSLSEYF
# Experiments:
# Assay in all cases: SPOT peptide array binding signal intensity (averaged, normalized) (arbitrary units (background-subtracted, floor 0; scale differs between SH3 domains)); higher = stronger binding of the SH3 domain to the peptide
# CaNbp2 = target: CaNbp2
# Method in brief: (§1)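 GST-SH3 fusions from four yeast species, purified on glutathione Sepharose, were incubated at 10 μg/ml overnight at 4°C on membranes of synthetic 15-mer peptides in which cysteines were replaced with serines. Binding signal is the normalized, background-subtracted spot intensity averaged over replicates, in domain-specific arbitrary units.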
# CaRvs167 = target: CaRvs167
# Method in brief: as §1
# CaRvs167-3 = target: CaRvs167-3
# Method in brief: as §1
# CaSho1 = target: CaSho1
# Method in brief: as §1
# CaSla1-D1-D2 = target: CaSla1-D1-D2
# Method in brief: as §1
# CaSla1-D3 = target: CaSla1-D3
# Method in brief: as §1
# ScAbp1 = target: ScAbp1
# Method in brief: as §1
# ScBbc1 = target: ScBbc1
# Method in brief: as §1
# ScBem1-D1 = target: ScBem1-D1
# Method in brief: as §1
# ScBzz1-D1 = target: ScBzz1-D1
# Method in brief: as §1
# ScBzz1-D2 = target: ScBzz1-D2
# Method in brief: as §1
# ScCyk3 = target: ScCyk3
# Method in brief: as §1
# ScFus1 = target: ScFus1
# Method in brief: as §1
# ScHof1 = target: ScHof1
# Method in brief: as §1
# ScHse1 = target: ScHse1
# Method in brief: as §1
# ScLsb1 = target: ScLsb1
# Method in brief: as §1
# ScLsb2 = target: ScLsb2
# Method in brief: as §1
# ScLsb3 = target: ScLsb3
# Method in brief: as §1
# ScLsb4 = target: ScLsb4
# Method in brief: as §1
# ScMyo3 = target: ScMyo3
# Method in brief: as §1
# ScMyo5 = target: ScMyo5
# Method in brief: as §1
# ScNbp2 = target: ScNbp2
# Method in brief: as §1
# ScPex13 = target: ScPex13
# Method in brief: as §1
# ScRvs167 = target: ScRvs167
# Method in brief: as §1
# ScSho1 = target: ScSho1
# Method in brief: as §1
# ScSla1-D1-D2 = target: ScSla1-D1-D2
# Method in brief: as §1
# ScSla1-D3 = target: ScSla1-D3
# Method in brief: as §1
# SpAbp1-D1 = target: SpAbp1-D1
# Method in brief: as §1
# SpBbc1 = target: SpBbc1
# Method in brief: as §1
# SpBzz1-D1 = target: SpBzz1-D1
# Method in brief: as §1
# SpBzz1-D2 = target: SpBzz1-D2
# Method in brief: as §1
# SpCyk3 = target: SpCyk3
# Method in brief: as §1
# SpHof1 = target: SpHof1
# Method in brief: as §1
# SpHof1-2 = target: SpHof1-2
# Method in brief: as §1
# SpHof1-3 = target: SpHof1-3
# Method in brief: as §1
# SpHse1 = target: SpHse1
# Method in brief: as §1
# SpLsb1 = target: SpLsb1
# Method in brief: as §1
# SpLsb4 = target: SpLsb4
# Method in brief: as §1
# SpMyo1 = target: SpMyo1
# Method in brief: as §1
# SpNbp2 = target: SpNbp2
# Method in brief: as §1
# SpPex13 = target: SpPex13
# Method in brief: as §1
# SpRvs167 = target: SpRvs167
# Method in brief: as §1
# SpSla1-D1-D2 = target: SpSla1-D1-D2
# Method in brief: as §1
# SpSla1-D3 = target: SpSla1-D3
# Method in brief: as §1
# AgAbp1 = target: AgAbp1
# Method in brief: as §1
# AgBbc1 = target: AgBbc1
# Method in brief: as §1
# AgBem1-D1 = target: AgBem1-D1
# Method in brief: as §1
# AgBzz1-D1 = target: AgBzz1-D1
# Method in brief: as §1
# AgBzz1-D2 = target: AgBzz1-D2
# Method in brief: as §1
# AgCyk3 = target: AgCyk3
# Method in brief: as §1
# AgFus1 = target: AgFus1
# Method in brief: as §1
# AgHof1 = target: AgHof1
# Method in brief: as §1
# AgHse1 = target: AgHse1
# Method in brief: as §1
# AgLsb1 = target: AgLsb1
# Method in brief: as §1
# AgLsb4 = target: AgLsb4
# Method in brief: as §1
# AgMyo5 = target: AgMyo5
# Method in brief: as §1
# AgNbp2 = target: AgNbp2
# Method in brief: as §1
# AgRvs167 = target: AgRvs167
# Method in brief: as §1
# AgSho1 = target: AgSho1
# Method in brief: as §1
# AgSla1-D1-D2 = target: AgSla1-D1-D2
# Method in brief: as §1
# AgSla1-D3 = target: AgSla1-D3
# Method in brief: as §1
# CaAbp1-D1 = target: CaAbp1-D1
# Method in brief: as §1
# CaAbp1-D2 = target: CaAbp1-D2
# Method in brief: as §1
# CaBbc1 = target: CaBbc1
# Method in brief: as §1
# CaBem1-D1 = target: CaBem1-D1
# Method in brief: as §1
# CaBzz1-D1 = target: CaBzz1-D1
# Method in brief: as §1
# CaBzz1-D2 = target: CaBzz1-D2
# Method in brief: as §1
# CaCyk3 = target: CaCyk3
# Method in brief: as §1
# CaFus1 = target: CaFus1
# Method in brief: as §1
# CaHof1 = target: CaHof1
# Method in brief: as §1
# CaHse1 = target: CaHse1
# Method in brief: as §1
# CaLsb1 = target: CaLsb1
# Method in brief: as §1
# CaLsb4 = target: CaLsb4
# Method in brief: as §1
# CaMyo5 = target: CaMyo5
# Method in brief: as §1
binder,measurement,setting,value
B1,SPOT peptide array binding signal intensity,CaNbp2,19.5
same,SPOT peptide array binding signal intensity,CaRvs167,≤ 0
same,SPOT peptide array binding signal intensity,CaRvs167-3,2.25
same,SPOT peptide array binding signal intensity,CaSho1,2
same,SPOT peptide array binding signal intensity,CaSla1-D1-D2,≤ 0
same,SPOT peptide array binding signal intensity,CaSla1-D3,1.25
same,SPOT peptide array binding signal intensity,ScAbp1,≤ 0
same,SPOT peptide array binding signal intensity,ScBbc1,1
same,SPOT peptide array binding signal intensity,ScBem1-D1,≤ 0
same,SPOT peptide array binding signal intensity,ScBzz1-D1,≤ 0
same,SPOT peptide array binding signal intensity,ScBzz1-D2,6
same,SPOT peptide array binding signal intensity,ScCyk3,≤ 0
same,SPOT peptide array binding signal intensity,ScFus1,≤ 0
same,SPOT peptide array binding signal intensity,ScHof1,≤ 0
same,SPOT peptide array binding signal intensity,ScHse1,35
same,SPOT peptide array binding signal intensity,ScLsb1,≤ 0
same,SPOT peptide array binding signal intensity,ScLsb2,≤ 0
same,SPOT peptide array binding signal intensity,ScLsb3,≤ 0
same,SPOT peptide array binding signal intensity,ScLsb4,≤ 0
same,SPOT peptide array binding signal intensity,ScMyo3,3090
same,SPOT peptide array binding signal intensity,ScMyo5,2780
same,SPOT peptide array binding signal intensity,ScNbp2,6
same,SPOT peptide array binding signal intensity,ScPex13,≤ 0
same,SPOT peptide array binding signal intensity,ScRvs167,≤ 0
same,SPOT peptide array binding signal intensity,ScSho1,1.5
same,SPOT peptide array binding signal intensity,ScSla1-D1-D2,2.5
same,SPOT peptide array binding signal intensity,ScSla1-D3,≤ 0
same,SPOT peptide array binding signal intensity,SpAbp1-D1,1
same,SPOT peptide array binding signal intensity,SpBbc1,≤ 0
same,SPOT peptide array binding signal intensity,SpBzz1-D1,80.5
same,SPOT peptide array binding signal intensity,SpBzz1-D2,≤ 0
same,SPOT peptide array binding signal intensity,SpCyk3,1
same,SPOT peptide array binding signal intensity,SpHof1,≤ 0
same,SPOT peptide array binding signal intensity,SpHof1-2,≤ 0
same,SPOT peptide array binding signal intensity,SpHof1-3,≤ 0
same,SPOT peptide array binding signal intensity,SpHse1,43
same,SPOT peptide array binding signal intensity,SpLsb1,≤ 0
same,SPOT peptide array binding signal intensity,SpLsb4,≤ 0
same,SPOT peptide array binding signal intensity,SpMyo1,1720
same,SPOT peptide array binding signal intensity,SpNbp2,≤ 0
same,SPOT peptide array binding signal intensity,SpPex13,1.5
same,SPOT peptide array binding signal intensity,SpRvs167,≤ 0
same,SPOT peptide array binding signal intensity,SpSla1-D1-D2,2
same,SPOT peptide array binding signal intensity,SpSla1-D3,2
B2,SPOT peptide array binding signal intensity,AgAbp1,7.5
same,SPOT peptide array binding signal intensity,AgBbc1,14.5
same,SPOT peptide array binding signal intensity,AgBem1-D1,106
same,SPOT peptide array binding signal intensity,AgBzz1-D1,8
same,SPOT peptide array binding signal intensity,AgBzz1-D2,21
same,SPOT peptide array binding signal intensity,AgCyk3,0.5
same,SPOT peptide array binding signal intensity,AgFus1,345
same,SPOT peptide array binding signal intensity,AgHof1,34.5
same,SPOT peptide array binding signal intensity,AgHse1,356
same,SPOT peptide array binding signal intensity,AgLsb1,≤ 0
same,SPOT peptide array binding signal intensity,AgLsb4,61.5
same,SPOT peptide array binding signal intensity,AgMyo5,0.25
same,SPOT peptide array binding signal intensity,AgNbp2,379
same,SPOT peptide array binding signal intensity,AgRvs167,3
same,SPOT peptide array binding signal intensity,AgSho1,122
same,SPOT peptide array binding signal intensity,AgSla1-D1-D2,46
same,SPOT peptide array binding signal intensity,AgSla1-D3,8
same,SPOT peptide array binding signal intensity,CaAbp1-D1,285
same,SPOT peptide array binding signal intensity,CaAbp1-D2,123
same,SPOT peptide array binding signal intensity,CaBbc1,42.5
same,SPOT peptide array binding signal intensity,CaBem1-D1,66.5
same,SPOT peptide array binding signal intensity,CaBzz1-D1,82.5
same,SPOT peptide array binding signal intensity,CaBzz1-D2,63.5
same,SPOT peptide array binding signal intensity,CaCyk3,59
same,SPOT peptide array binding signal intensity,CaFus1,942
same,SPOT peptide array binding signal intensity,CaHof1,≤ 0
same,SPOT peptide array binding signal intensity,CaHse1,121
same,SPOT peptide array binding signal intensity,CaLsb1,4.5
same,SPOT peptide array binding signal intensity,CaLsb4,282
same,SPOT peptide array binding signal intensity,CaMyo5,6
same,SPOT peptide array binding signal intensity,CaNbp2,571
same,SPOT peptide array binding signal intensity,CaRvs167,42.5
same,SPOT peptide array binding signal intensity,CaRvs167-3,4.75
same,SPOT peptide array binding signal intensity,CaSho1,668
same,SPOT peptide array binding signal intensity,CaSla1-D1-D2,152
same,SPOT peptide array binding signal intensity,CaSla1-D3,98.2
same,SPOT peptide array binding signal intensity,ScAbp1,23
same,SPOT peptide array binding signal intensity,ScBbc1,5.25
same,SPOT peptide array binding signal intensity,ScBem1-D1,48
same,SPOT peptide array binding signal intensity,ScBzz1-D1,15
same,SPOT peptide array binding signal intensity,ScBzz1-D2,21
same,SPOT peptide array binding signal intensity,ScCyk3,28.5
same,SPOT peptide array binding signal intensity,ScFus1,328
same,SPOT peptide array binding signal intensity,ScHof1,3
same,SPOT peptide array binding signal intensity,ScHse1,1080
same,SPOT peptide array binding signal intensity,ScLsb1,2
same,SPOT peptide array binding signal intensity,ScLsb2,≤ 0
same,SPOT peptide array binding signal intensity,ScLsb3,639
same,SPOT peptide array binding signal intensity,ScLsb4,92
same,SPOT peptide array binding signal intensity,ScMyo3,2.5
same,SPOT peptide array binding signal intensity,ScMyo5,4.5
same,SPOT peptide array binding signal intensity,ScNbp2,556
same,SPOT peptide array binding signal intensity,ScPex13,54.2
same,SPOT peptide array binding signal intensity,ScRvs167,71.7
same,SPOT peptide array binding signal intensity,ScSho1,1040
same,SPOT peptide array binding signal intensity,ScSla1-D1-D2,290
same,SPOT peptide array binding signal intensity,ScSla1-D3,58.2
same,SPOT peptide array binding signal intensity,SpAbp1-D1,85.5
same,SPOT peptide array binding signal intensity,SpBbc1,1
same,SPOT peptide array binding signal intensity,SpBzz1-D1,109
same,SPOT peptide array binding signal intensity,SpBzz1-D2,1
same,SPOT peptide array binding signal intensity,SpCyk3,8.5
same,SPOT peptide array binding signal intensity,SpHof1,239
same,SPOT peptide array binding signal intensity,SpHof1-2,18
same,SPOT peptide array binding signal intensity,SpHof1-3,327
same,SPOT peptide array binding signal intensity,SpHse1,458
same,SPOT peptide array binding signal intensity,SpLsb1,3.5
same,SPOT peptide array binding signal intensity,SpLsb4,816
same,SPOT peptide array binding signal intensity,SpMyo1,7
same,SPOT peptide array binding signal intensity,SpNbp2,484
same,SPOT peptide array binding signal intensity,SpPex13,26
same,SPOT peptide array binding signal intensity,SpRvs167,20
same,SPOT peptide array binding signal intensity,SpSla1-D1-D2,≤ 0
same,SPOT peptide array binding signal intensity,SpSla1-D3,19
